Screens (PubChem)
This is one part of a sample in which hits are shown more often than they occur.
Giardia FBPA inh = qHTS Assay for Inhibitors of Fructose-1,6-bisphosphate Aldolase from Giardia Lamblia; AID 2451, 2010; Potency, µM (titrated, usually from 59.6 µM), inactives show at the highest dose activity, negative = inhibition, usual class: inhibitors; 0.71% of 290,000 active; purified Giardia FBPA; also: potency is read from the fitted curve at half-maximal effect; % is scaled to controls: 0 for no effect and ±100 for the full control effect; nearly all actives have a fitted effect of over 55% in size
Target sequence (A8B2U2 whole entry, looked up): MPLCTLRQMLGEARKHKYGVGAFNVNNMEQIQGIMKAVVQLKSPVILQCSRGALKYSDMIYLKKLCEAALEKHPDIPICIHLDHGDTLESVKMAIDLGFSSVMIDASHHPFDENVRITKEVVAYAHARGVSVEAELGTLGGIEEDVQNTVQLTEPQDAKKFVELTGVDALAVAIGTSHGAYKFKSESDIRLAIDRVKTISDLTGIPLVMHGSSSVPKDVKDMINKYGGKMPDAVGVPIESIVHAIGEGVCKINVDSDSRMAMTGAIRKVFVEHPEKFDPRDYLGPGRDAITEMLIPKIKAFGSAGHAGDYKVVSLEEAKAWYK
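40 nM FBPA preincubated 10 min at RT with compound (up to 57.5 uM final), then substrate plus GAPDH/TPI/NAD/arsenate coupling and diaphorase/resazurin added. Fluorescence read after 20 min at RT, 525/598 nm.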
Tb PYK inh = qHTS of Trypanosoma Brucei Inhibitors; TbPYK enzyme, Kinase-Glo Plus ATP luminescence, 45 min; 0.12% of 410,000 active; Potency, µM (top dose mostly 76.8 µM), inactives show at the top dose activity, negative = inhibition, hits mostly inhibitors; pyruvate kinase (Trypanosoma brucei), Q57TT1; also: potency is read from the fitted curve at half-maximal effect; % is scaled to controls: 0 for no effect and ±100 for the full control effect; nearly all actives have a fitted effect of over 50% in size
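Luminescence from Kinase-Glo Plus, added after a 45-minute room-temperature reaction, served as the end-point read-out. The enzyme and substrate were preincubated with compound before ADP (130 uM final) initiated turnover. Concentration-effect curves came from normalized qHTS data.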
Shiga inhibitor = A qHTS for Small Molecule Inhibitors of Shiga Toxin; Vero cells, Shiga toxin protein synthesis inhibition reporter; inhibition, % at 38.7 µM; 9.2% of 290,000 active; AID 2315, 2010; in the data active = inhibition mostly above about 28%, no sharp cut-off; inactive = mostly below about 43%; also: 0% is about no effect
LmPK inh = qHTS Assay for Inhibitors of Leishmania Mexicana Pyruvate Kinase (LmPK). Q27686. purified LmPK, Kinase-Glo ATP luminescence, 1 h. Potency, µM (titrated, usually from 57.5 µM), for inactives: at the top dose activity change, negative = inhibition, actives largely listed as inhibitors. 0.37% of 290,000 active. AID 1721, 2009; also: potency is read from the fitted curve at half-maximal effect; % is scaled to controls: 0 for no effect and ±100 for the full control effect
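Screened at intermediate enzyme activity to detect both inhibitors and activators: LmPK at 0.1 nM, with a 0.5 nM enzyme column as activation reference. PEP 0.5 mM, ADP 0.1 mM; ATP detected by luminescence after 1 h.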
Sm TGR block = qHTS Assay for the Inhibitors of Schistosoma Mansoni Peroxiredoxins | purified TGR, DTNB reduction, TNB absorbance 405 nm | Potency, µM (series often up to 114 µM), for the others: top-dose activity change, negative = inhibition, usual class: inhibitors | 3% of 360,000 active | AID 485364, 2010; also: potency is read from the fitted curve at half-maximal effect; % is scaled to controls: 0 for no effect and ±100 for the full control effect; nearly all actives have a fitted effect of over 60% in size
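Kinetic colorimetric format: TGR-catalysed, NADPH-driven DTNB reduction monitored via TNB absorbance. Enzyme dispensed at 20 nM; compound exposure 15 min at room temperature before reaction start.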
CHX counter = Cycloheximide Counterscreen for Small Molecule Inhibitors of Shiga Toxin | cell reporter, cycloheximide protein synthesis inhibition counterscreen | max response, % | 12% of 300,000 active | AID 2314, 2010; in the data active = max response mostly above about 13%, no sharp cut-off; inactive = mostly below about 14%; also: read at 38.3 µM for the half of the compounds with a filed dose; 0% is about no effect
An asterisk follows results filed as active. Unless noted, calls follow the shape of the dose curve; as a rule, active = well fitted curve in the direction sought with a large enough effect; inconclusive = small, poorly fitted or top-dose-only effect, or another doubt; inactive = no such curve, though single readings can be large; an effect the other way counts as inactive or inconclusive.

Results for O=C(O)CSCC(=O)c1ccccc1 ?
Giardia FBPA inh: -2.1%; Tb PYK inh: -23.0%; Shiga inhibitor: 23.5; LmPK inh: 4.5%; Sm TGR block: -8.1%; CHX counter: 12.0

Results for O=C(NCC1CCCO1)c1cc2cc(F)ccc2[nH]1 (stereo unspecified) ?
Giardia FBPA inh: 8.2%; Tb PYK inh: -10.5%; Shiga inhibitor: 38.4*; LmPK inh: -3.4%; Sm TGR block: -33.6%; CHX counter: 27.4*

What do the screens show for `O=C1C=C(Nc2ccccc2C(=O)O)c2ccccc2C1=O`?
Giardia FBPA inh: 1.58µM*; Tb PYK inh: -16.1%; Shiga inhibitor: 25.6; LmPK inh: -28.6%; Sm TGR block: inconclusive; CHX counter: 11.1

How did CCOC(=O)c1cc2c(=O)n3ccccc3nc2n(Cc2ccco2)c1=NC(=O)c1ccccc1OC do in these assays?
Giardia FBPA inh: -14.8%; Tb PYK inh: 0.2%; Shiga inhibitor: -14.4; LmPK inh: 1.4%; Sm TGR block: 5.62µM*; CHX counter: 15.6

Results for COc1ccc(C(=O)/C=C/c2ccccc2OC)c(OC(=O)c2ccc([N+](=O)[O-])cc2)c1 ?
Tb PYK inh: 0.0%

What do the screens show for `COc1ccccc1-c1cc(C(=O)Nc2cccnc2Cl)no1`?
Giardia FBPA inh: 10.7%; Tb PYK inh: 3.6%; Shiga inhibitor: -10.3; LmPK inh: 0.6%; Sm TGR block: -1.8%; CHX counter: -6.6

Results for N#Cc1ccccc1OCCN1C(=O)c2ccccc2C1=O ?
Giardia FBPA inh: 3.1%; Tb PYK inh: 5.7%; Shiga inhibitor: 86.0*; LmPK inh: -10.5%; Sm TGR block: -2.6%; CHX counter: 40.4*

Results for CCCn1nnc(NC(=O)c2cccc(OCC)c2)n1 ?
Giardia FBPA inh: 2.6%; Tb PYK inh: 6.2%; Shiga inhibitor: 129.9*; LmPK inh: -5.1%; Sm TGR block: 2.4%; CHX counter: 44.7*

What do the screens show for `CCOc1ccc(NC(=O)CSC2=Nc3ccccc3C3=NC(CCC(=O)NCc4cccs4)C(=O)N23)cc1` (stereo unspecified)?
Tb PYK inh: -9.8%; Sm TGR block: 1.7%

How did Cc1ccc2cc3c(NC(=O)c4ccco4)nn(C)c3nc2c1 do in these assays?
Giardia FBPA inh: -4.5%; Tb PYK inh: 0.9%; Shiga inhibitor: -19.1; LmPK inh: -0.3%; Sm TGR block: 50.1µM*; CHX counter: -2.5

How did O=C(/C=C/c1ccc(O)c(O)c1)O[C@@H]1C[C@@](O)(C(=O)O)C[C@H](O)[C@@H]1O do in these assays?
Giardia FBPA inh: -18.8%

Results for Cc1nn(-c2nc3ccccc3[nH]2)c(=O)c2ccccc12 ?
Giardia FBPA inh: -5.1%; Tb PYK inh: inconclusive; Shiga inhibitor: -21.2; LmPK inh: 7.08µM*; Sm TGR block: 3.4%; CHX counter: -7.2

How did CC(C)NC(=O)c1nn2c(C(F)(F)F)cc(-c3ccco3)nc2c1Cl do in these assays?
Giardia FBPA inh: -15.0%; Tb PYK inh: 27.2%; Shiga inhibitor: -17.0; LmPK inh: -4.6%; Sm TGR block: inconclusive; CHX counter: -2.4

How did C/C(CC(=O)Nc1c(C)cc(C)cc1C)=N\NC(=O)OC(C)(C)C do in these assays?
Giardia FBPA inh: 3.2%; Tb PYK inh: -7.4%; Shiga inhibitor: 79.0*; LmPK inh: 0.9%; Sm TGR block: 2.3%; CHX counter: 24.7*

Results for COC(=O)C[C@H]1C[C@H]2c3cc(NC(=O)Cc4ccncc4)ccc3O[C@H]2[C@@H](CO)O1 ?
Tb PYK inh: 7.7%
